High-throughput results (PubChem BioAssay)
Shown are actives, neighbours in structure and some others; about 1.2% of the full set was active somewhere.
CASP6 VEID inh – human caspase-6 inhibitors, primary screen, biochemical, VEID-R110 fluorescence, single point, set 2; P55212; purified caspase-6, Z-VEID-R110 cleavage fluorescence; inhibition, % at 12.5 µM; 350,000 compounds, 0.53% hits;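 active means mean inhibition across replicates at least about 35%, with every replicate also reaching that limit, limit read from the data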
Target sequence (P55212 24-179 limits assumed): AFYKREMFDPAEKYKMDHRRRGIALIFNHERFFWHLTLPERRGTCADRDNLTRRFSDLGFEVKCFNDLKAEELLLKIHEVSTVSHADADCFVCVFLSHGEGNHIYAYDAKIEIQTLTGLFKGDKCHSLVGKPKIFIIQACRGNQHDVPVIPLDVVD
Target sequence (P55212 194-293 limits assumed): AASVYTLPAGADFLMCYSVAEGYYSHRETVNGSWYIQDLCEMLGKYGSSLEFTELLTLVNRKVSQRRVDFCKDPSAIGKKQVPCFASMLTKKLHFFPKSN
RAD52 inh – RAD52 DNA annealing inhibitors, primary screen, biochemical, FRET, single point, set 2 | AID 651710, 2012 | DNA repair protein RAD52 homolog (Homo sapiens), P43351 | inhibition, % at 18.7 µM | 360,000 compounds, 0.46% hits | recombinant RAD52 DNA annealing, FRET fluorescence;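 active means every replicate showing at least 50% inhibition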
Target sequence (P43351 whole entry, looked up): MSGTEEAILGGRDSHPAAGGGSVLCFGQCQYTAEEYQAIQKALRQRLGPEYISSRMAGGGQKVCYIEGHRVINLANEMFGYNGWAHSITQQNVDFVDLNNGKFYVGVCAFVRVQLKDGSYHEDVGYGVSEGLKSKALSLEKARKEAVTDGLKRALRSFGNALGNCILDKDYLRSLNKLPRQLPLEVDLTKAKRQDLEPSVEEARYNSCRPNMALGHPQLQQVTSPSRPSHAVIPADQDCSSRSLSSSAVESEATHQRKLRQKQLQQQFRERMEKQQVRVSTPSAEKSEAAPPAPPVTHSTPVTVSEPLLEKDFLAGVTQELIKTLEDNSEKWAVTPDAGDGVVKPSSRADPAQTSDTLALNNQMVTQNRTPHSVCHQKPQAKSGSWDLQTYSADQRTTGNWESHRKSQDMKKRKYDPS
RAD54 inh – inhibitors of human RAD54 branch migration, primary screen, biochemical, fluorescence, single point. DNA repair and recombination protein RAD54-like (Homo sapiens), Q92698. AID 602329, 2012. RAD54 Holliday junction branch migration, FAM/BHQ fluorescence. inhibition, % at 10.4 µM. 360,000 compounds, 0.14% hits;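 active means mean normalized replicate activity at least 40 and at least half of replicates scoring 40 or more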;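 further: inhibitors cause a drop in the FAM fluorescence signal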
AF4-AF9 inh – inhibitors of AF4 peptide binding to AF9, primary screen, biochemical, AlphaScreen, biotin-AF4 peptide, FLAG-AF9, single point. 350,000 compounds, 0.47% hits. Protein AF-9 (Homo sapiens), P42568. inhibition, % at 10 µM;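 active means every replicate reaching a set inhibition limit, whatever the replicate mean, cut at about 25% in these data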
Glyco luc inh – increase of ERlucT glycosylation luciferase signal, primary screen, N-linked glycosylation inhibitor project, D54 ERlucT cells, luminescence, set 2; reporter increase, % at 12.5 µM; AID 588692, 2011; D54 ERlucT glycosylation luciferase reporter, 24 h; percent of 100 nM tunicamycin response; 360,000 compounds, 0.23% hits;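 active means mean luciferase reporter signal, scaled so untreated is 0 and the glycosylation-blocking control 100, at or above a set limit in every replicate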;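 further: luciferase carries N-glycosylation sites so blocking glycosylation raises the light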
Large screens that a line does not name were inactive.

Cc1ccc(C)c(S(=O)(=O)Nc2ccc3oc(C)c(C(=O)O)c3c2)c1	CASP6 VEID inh 69
O=c1c2ccccc2oc2cc(NCCCn3ccnc3)ccc12	none
Cc1cc(-n2c(SCC(=O)NCCC3=CCCCC3)nc3n[nH]c(C)c3c2=N)ccc1Cl	Glyco luc inh 58.9
COc1ccc2c(c1)[C@H]1[C@H](CO2)[C@H](c2ccccc2)[C@]2(C)C(=O)Nc3ccc(Br)cc3C(=O)N12	Glyco luc inh 40.8
COc1ccc2c3c([nH]c2c1)C(C)N(C(C)=O)CC3 (centres undefined)	none
CC(C)NC(=O)N1[C@H](CO)[C@@H](c2ccccc2)C12CN(C(=O)Cc1ccccc1)C2	none (no result: RAD54 inh, Glyco luc inh)
C[C@H](CO)N1C[C@H](C)[C@@H](CN(C)Cc2ccc(C(=O)O)cc2)OCCCC[C@H](C)Oc2ccc(NC(=O)c3ccncc3)cc2C1=O	RAD52 inh 96.2 (no result: Glyco luc inh)
C[C@@H]1CN([C@H](C)CO)C(=O)Cc2cc(NC(=O)NC3CCCCC3)ccc2O[C@@H]1CN(C)Cc1ccc(C(F)(F)F)cc1	none (no result: Glyco luc inh)
NC(N)=NN=Cc1ccnc2ccccc12	none (no result: RAD54 inh)
C[C@@H]1CCCCO[C@@H](CN(C)S(=O)(=O)c2cccs2)[C@H](C)CN([C@@H](C)CO)C(=O)c2cc(NC(=O)CCCN(C)C)ccc2O1	none (no result: Glyco luc inh)
C[C@@H]1CN([C@H](C)CO)C(=O)c2cc(N(C)C)ccc2O[C@@H]1CN(C)Cc1ccc(Oc2ccccc2)cc1	AF4-AF9 inh 51.5 (no result: Glyco luc inh)
O=C1C=C(c2cccs2)C[C@H](c2ccccc2)[C@H]1n1nnc([N+](=O)[O-])n1	Glyco luc inh 25.5 (no result: CASP6 VEID inh, RAD52 inh, RAD54 inh, AF4-AF9 inh)
CN1CCN(C2=C(Cl)C(=O)c3ccccc3C2=O)CC1	CASP6 VEID inh 98.6 (no result: RAD54 inh)
O=C(O)/C(=C\c1ccco1)NC(=O)c1cccc2ccccc12	CASP6 VEID inh 41.4
O=c1ccc(-c2ccc(S(=O)(=O)Nc3cccc([N+](=O)[O-])c3)s2)n[nH]1	CASP6 VEID inh 36
CO[C@H](CN(C)S(=O)(=O)c1ccc(C)cc1)[C@@H](C)CN(Cc1ccccc1Cl)[C@H](C)CO	none (no result: Glyco luc inh)
C[C@@H]1CCCCO[C@H](CN(C)C(=O)c2ccncc2)[C@H](C)CN([C@@H](C)CO)C(=O)c2cc(NS(C)(=O)=O)ccc2O1	none (no result: Glyco luc inh)
Cc1ccc(-c2nc(NC(=O)CSc3cc(C)c4ccccc4n3)ns2)cc1	none
Cc1ccccc1NS(=O)(=O)c1ccc2c3c(cccc13)C(=O)N2C	Glyco luc inh 42.3
O=C(C[C@@H]1CC[C@H]2[C@@H](COC[C@H](O)CN2S(=O)(=O)c2ccccc2)O1)N1CCOCC1	none (no result: Glyco luc inh)
CCN=C1NC(c2ccccc2)C(C(=O)OC)=C(C)N1Cc1ccc(C(F)(F)F)cc1 (centres undefined)	none (no result: RAD54 inh, AF4-AF9 inh, Glyco luc inh)
O=C(Nc1ccccc1)c1ccccc1OCc1cccc([N+](=O)[O-])c1	CASP6 VEID inh 35.7 (no result: RAD54 inh)
Cc1c(C)n(CC(O)CN2CCCCCC2)c2ccccc12 (centres undefined)	none (no result: CASP6 VEID inh, RAD52 inh, AF4-AF9 inh)
CC(C)NC(=O)N[C@H]1C=C[C@H](CC(=O)NCCCN(C)C)O[C@@H]1CO	none (no result: Glyco luc inh)
CN(c1ccc(OCC(=O)Nc2ccc(S(N)(=O)=O)cc2)cc1)S(=O)(=O)c1ccc(F)cc1	none
COc1cc(/C=C2\SC(=S)N(CCC(=O)N3CCCCC3)C2=O)cc(OC)c1OC	Glyco luc inh 69.7
Cc1[nH]c2ccccc2c1N=Nc1ccc(F)cc1	AF4-AF9 inh 30.2 (no result: RAD54 inh)
COc1cccc(C(=O)NC2CCCN(C3Cc4ccccc4C3)C2)c1OC (centres undefined)	AF4-AF9 inh 26
O=C(NCc1ccncc1)c1ccc(OCc2ccccc2)cc1	CASP6 VEID inh 36.4
CC(C)CNC(=O)COC(=O)c1cccc(S(=O)(=O)NCC(F)(F)F)c1	AF4-AF9 inh 25.2
N=c1c2c(ncn1CCCO)Oc1c(ccc3ccccc13)C2c1ccccc1 (centres undefined)	none (no result: RAD54 inh, AF4-AF9 inh)
COC(=O)c1sc(N2C(=O)C(=O)/C(=C(/O)c3ccccc3)C2c2ccco2)nc1C (centres undefined)	CASP6 VEID inh 36.6 (no result: RAD54 inh)
COc1cc(/C=C/c2onc(C)c2[N+](=O)[O-])cc(OC)c1OC	Glyco luc inh 36.7 (no result: RAD54 inh)
CCN1CCN(c2nc3c(C)cccn3c(=O)c2/C=C(\C#N)S(=O)(=O)c2ccc(Cl)cc2)CC1	AF4-AF9 inh 30.0 (no result: RAD54 inh)
COc1ccc(S(=O)(=O)Nc2ccc3c(c2)CC(=O)N([C@H](C)CO)C[C@@H](C)[C@H](CN(C)Cc2ccc(Cl)c(Cl)c2)O3)cc1	none (no result: Glyco luc inh)
O=C(N[C@@H]1CC[C@H](CCNS(=O)(=O)c2ccccc2)O[C@H]1CO)c1cccnc1	none (no result: Glyco luc inh)
O=C(/C=C/c1ccc(Br)cc1)c1ccc(NC2=NCCCS2)cc1	RAD52 inh 51.3 (no result: RAD54 inh)
COc1ccc(CN(C)C[C@@H]2OCCCC[C@@H](C)Oc3ccc(NS(=O)(=O)c4cn(C)cn4)cc3C(=O)N([C@H](C)CO)C[C@H]2C)cc1	none (no result: Glyco luc inh)
COc1ccc(-c2cc(NC=O)c3ncc(-c4cccc(C(C)=O)c4)n3c2)cc1	none
CC=Cc1ccc2n(c1=O)C[C@H]1[C@H](CO)[C@@H](C(=O)NCc3ccccc3)N(CC)[C@@H]21 (mixture of isomers)	none (no result: RAD54 inh, Glyco luc inh)
Cc1nc2ccc(NS(=O)(=O)c3ccc(F)cc3F)cc2s1	none
COc1ccc(O)c(/C=N/NS(=O)(=O)c2ccc(C)cc2)c1	none
Cc1ccc(S(=O)(=O)c2cc3c(=O)n4ccccc4nc3n(CCc3ccccc3)c2=N)cc1	Glyco luc inh 69.4
Nc1c(N(CCC2=CCCCC2)C(=O)Cc2ccc(F)cc2)c(=O)[nH]c(=O)n1Cc1ccccc1	none (no result: RAD54 inh)
O=C(CCC(=O)NNc1nc2ccccc2c2nc(-c3ccccc3)nn12)NCCCN1CCOCC1	none (no result: RAD54 inh)
CCOc1ccc(-n2c(=S)sc3c(=O)[nH]c(SCC(=O)N4CCC(C)CC4)nc32)cc1	CASP6 VEID inh 42.6 (no result: AF4-AF9 inh)
COc1ccc(Nc2ncnc3ccccc23)c(OC)c1	none (no result: CASP6 VEID inh, RAD52 inh, AF4-AF9 inh)
CC[n+]1c(/C=C/c2ccc(OC)c(OC)c2)ccc2ccccc21	none
CCOc1ccc2nc(N3C(=O)C(O)=C(C(=O)c4ccco4)C3c3ccco3)sc2c1 (centres undefined)	CASP6 VEID inh 36.0 (no result: RAD54 inh)
COc1ccc2c(c1)OC[C@H]1[C@H]2N2C(=O)c3cc(Br)ccc3NC(=O)[C@@]2(C)[C@H]1c1ccccc1	Glyco luc inh 35.6 (no result: CASP6 VEID inh, RAD52 inh, AF4-AF9 inh)
COc1cc(Nc2c3c(nc4ccccc24)CCC3)cc(OC)c1OC	Glyco luc inh 48.6
NC(=O)c1ccc(Nc2nc(C(N)COCc3ccccc3)cs2)cc1 (centres undefined)	none
